Measured values reported in PubChem BioAssay (NCI).
Compounds without any hit were thinned out: in the full panel of roughly 83,000, 20% have a hit.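 Single-concentration screen, 48 h exposure, 96-well plates. Endpoint: percent growth. Below 10 = active.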 Unmarked numbers belong to inactive results. The source made the active and inactive calls.

Assays:
Test in all cases: NCI-60 one-dose screen, 48 h (100 = growth as untreated, 0 = no growth, -100 = all killed)
Conditions in all cases: 10 µM unless noted
[1] = system: HCT-15 colon
[2] = system: HT29 colon
[3] = system: SNB-75 CNS
[4] = system: SNB-19 CNS
[5] = system: U251 CNS
[6] = system: PC-3 prostate
[7] = system: SK-MEL-5 melanoma
[8] = system: UACC-62 melanoma
[9] = system: LOX IMVI melanoma
[10] = system: SK-MEL-28 melanoma
[11] = system: SK-MEL-2 melanoma
[12] = system: EKVX NSCLC
[13] = system: SN12C renal
[14] = system: UO-31 renal
[15] = system: TK-10 renal
[16] = system: ACHN renal
[17] = system: CAKI-1 renal
[18] = system: A498 renal
[19] = system: CCRF-CEM leukemia
[20] = system: MOLT-4 leukemia

| Compound | growth [1] | growth [2] | growth [3] | growth [4] | growth [5] | growth [6] | growth [7] | growth [8] | growth [9] | growth [10] | growth [11] | growth [12] | growth [13] | growth [14] | growth [15] | growth [16] | growth [17] [%] | growth [18] | growth [19] | growth [20] [%] |
| --- | --- | --- | --- | --- | --- | --- | --- | --- | --- | --- | --- | --- | --- | --- | --- | --- | --- | --- | --- | --- |
| O=C(Nc1ccc(I)cc1)c1cccc([N+](=O)[O-])c1O | 18.6% | 28.1% | 41.2% | 16.8% | 10.3% | 7.46% (active) | -44.1% (active) | 20.8% | 8.65% (active) | 21.5% | -11.9% (active) | 8.49% (active) | 20.3% | -0.371% (active) | 7.73% (active) | 21.8% | 13.4 | -6.2% (active) | 25.9% | – |
| CCNc1nc(N2CC(=O)Nc3cc(OC)ccc32)c2ccccc2n1 | 6.11% (active) | 0.723% (active) | 24.7% | 19.2% | 8.29% (active) | 6.21% (active) | -81.6% (active) | 9.13% (active) | 20.5% | 45% | 31.6% | 12.8% | 27% | 15.6% | 21.3% | 8.34% (active) | 22.6 | -11.4% (active) | 26.8% | 24.8 |
| Cc1ccccc1C(=O)c1ccccc1C(=O)O | 107% | 111% | 84.8% | 111% | 104% | 96.8% | 104% | 104% | 95.9% | 109% | 124% | 105% | 105% | 89.7% | 96.5% | 111% | 88.8 | 126% | 103% | – |
| CC/C=C\C/C=C\C[C@H]1C/C=C2/C(=O)C=C[C@H]2C/C=C\CCC(=O)O1 | -14.6% (active) | -16.5% (active) | 62% | 40.6% | 2.71% (active) | -18.9% (active) | -58.4% (active) | -43.6% (active) | -68.4% (active) | -1.61% (active) | 7.15% (active) | 18.3% | -10.2% (active) | -51.7% (active) | 2.67% (active) | -63.5% (active) | 34.1 | 77.7% | 3.86% (active) | – |
| CN(C)CCCNC(=O)C(c1ccccc1)c1ccccc1 | 104% | 95.9% | 94.5% | 97.3% | 98.2% | 99.1% | 103% | 98.8% | 89.3% | 109% | 95.6% | 106% | 96.8% | 84.1% | 88.2% | 93.5% | 99.5 | 104% | 100% | – |
| CCN1C(=O)N[C@H]2[C@@H]3NC(=O)c4ccc(Cl)n4[C@@H]3C[C@]21O | 13.4% | 2.91% (active) | -2.5% (active) | -8.44% (active) | -5.63% (active) | 9.77% (active) | -28.7% (active) | -20.9% (active) | -6.47% (active) | -6.88% (active) | -37% (active) | 10.8% | -1.6% (active) | 37.3% | 4.37% (active) | 14.9% | 31 | -0.0737% (active) | -7.16% (active) | – |
| O=C(C[N+](=O)[O-])c1ccc(Cl)cc1 | 103% | 113% | 94.9% | 111% | 107% | 97.3% | 104% | 101% | 96.4% | 106% | 119% | 107% | 107% | 90.3% | 109% | 111% | 95.2 | 108% | 104% | 106 |
| CN(C)C/C=C/C(=O)Nc1cc2c(Nc3cccc(Cl)c3F)ncnc2cc1OCCOC(F)F | 21.8% | 18.2% | 1.35% (active) | 57.1% | 50.3% | 40.2% | 73.4% | 53.5% | 43.9% | 78.2% | 70.1% | 19.2% | 12.6% | 16.1% | 22.4% | 4.97% (active) | 10.1 | -14.5% (active) | 63.1% | 38.6 |
| COc1cc(C2C3=C(COC3=O)Nc3c2ccc2c3CCCC2)cc2c1OCO2 (stereo not given) | 11.2% | -3.84% (active) | 34.3% | 36.1% | 23.1% | 31.7% | -18.8% (active) | 36.4% | 27.7% | 70.1% | 18.6% | 47.9% | 28% | 47.7% | 65.9% | 29.2% | 33.2 | 8.51% (active) | 14.6% | – |
| CCCCNc1nnc(-c2cc(-c3cc4ccccc4o3)nn2-c2ccccc2)o1 | 95.3% | 93.6% | 102% | 91.2% | 82.1% | 83.6% | 71.9% | 76.7% | 82.3% | 108% | 90.6% | 99.4% | 93.6% | 71.3% | 104% | 85.9% | 97.4 | 86.5% | 80% | 68.8 |
| Cc1cc(Cl)ccc1OC(C)C(=O)Nc1nnc(C2CC2)s1 (stereo not given) | 119% | 66.4% | 104% | 95.6% | 101% | 99.2% | 74% | 85.5% | 95.4% | 120% | 36.3% | 98.6% | 96.4% | 40.1% | 104% | 109% | 103 | 95.2% | 95.9% | – |
| NC(=O)c1c(NC(=O)c2ccc(OCC3CCCO3)cc2)sc2c1CCCC2 (stereo not given) | 101% | 105% | 135% | 106% | 95.2% | 74.4% | 78.2% | 85% | 105% | 125% | 84.9% | 89.6% | 90.7% | 35% | 126% | 106% | 108 | 86.5% | 79.9% | – |
| CC(=O)c1cc(C(=O)c2ccc3c(c2)Sc2ccccc2N3)c2cc(C)ccn12 | 8.38% (active) | -57% (active) | 9.11% (active) | 31.6% | 11.3% | 18% | -26.6% (active) | 30.2% | 17% | 56.1% | 35.8% | 31.1% | 23.1% | 28.4% | -25.7% (active) | 22.9% | 19 | -16.4% (active) | 11.1% | – |
| Cc1cc2c(C(C)C)c(O)c(O)c(C=NCCCCCCC(=O)O)c2c(O)c1-c1c(C)cc2c(C(C)C)c(O)c(O)c(C=NCCCCCCC(=O)O)c2c1O | 16.1% | 19% | 50.1% | 21.8% | 14.3% | 18.4% | 30.2% | 28.7% | 4.47% (active) | 40.2% | 28.5% | 27.7% | 35.7% | 28.8% | 17.3% | 42.1% | 63.3 | 36.6% | 18.1% | 18.5 |
| Cc1nc2scc(-c3ccccc3)n2c(=O)c1CCO | 96.1% | 103% | 71.6% | 98.3% | 103% | 87.7% | 100% | 97.6% | 92.3% | 113% | 124% | 92.3% | 98.8% | 72.5% | 99.9% | 98.9% | 80.5 | 86.8% | 103% | – |
